# “And” between values parts separate entries of the source, which are not always exact repeats. Identical values can stand only once. Results filed as inconclusive are left out. Where a call stands in place of a potency, no number is given. The source made the active and inactive calls. Unless noted, calls follow the shape of the dose curve; as a rule, active = well fitted curve in the direction sought with a large enough effect; inconclusive = small, poorly fitted or top-dose-only effect, or another doubt; inactive = no such curve, though single readings can be large; an effect the other way counts as inactive or inconclusive.
# Key:
# [1] = Primary qHTS to identify inhibitors of SARS-CoV-2 cell entry (AID 1645846; calls by dose curve; also: nearly all actives have a fitted effect of over 45% in size); conditions: SARS-CoV-2 pseudovirus cell entry assay, luminescence; activity change, negative = inhibition: at 57.1 µM (top of the series) unless noted
# In short: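 Entry measured by luciferase signal 48 h after adding SARS-CoV-2-S pseudotyped MLV particles to HEK293-ACE2 cells preincubated 1 h with compounds. Normalisation: bald particles and spike particles.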
# [2] = qHTS assay to identify inhibitors of the type 1 interferon - major histocompatibility complex class I in skeletal muscle: Counter screen cell viability and HiBit confirmation (AID 1347412); conditions: iHSKM muscle cells + IFN-b, HiBiT or CellTiter-Glo, 24 h; for activity change, negative = inhibition: at 45.9 µM (top of the series); also: potency is read from the fitted curve at half-maximal effect; as to all read-outs here: nearly all actives have a fitted effect of over 60% in size
# In short: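 After 24 h with human IFN-beta (4 ng/ml) and compound titrations (top 46 uM final, 1:3, 12 points), HLA-B HiBit myoblasts were lysed for either Nano-Glo HiBiT luminescence or CellTiter Glo viability on paired plates.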
# [3] = qHTS for differential inhibitors of proliferation of Plasmodium falciparum line 7G8 (AID 1815);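 also: parasite growth measured after three days of incubation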; also: potency is read from the fitted curve at half-maximal effect
# [4] = qHTS for differential inhibitors of proliferation of Plasmodium falciparum line GB4 (AID 1816); conditions: Potency: Plasmodium falciparum GB4 proliferation inhibition;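 also: parasite growth measured after 72 h incubation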; also: potency is read from the fitted curve at half-maximal effect
# [5] = qHTS for differential inhibitors of proliferation of Plasmodium falciparum line Dd2 (AID 1882); conditions: Potency: Plasmodium falciparum Dd2 proliferation inhibition; also: nearly all actives have a fitted effect of over 65% in size; also: potency is read from the fitted curve at half-maximal effect
# In short: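 SYBR Green DNA fluorescence (ex 485, em 535 nm) after overnight lysis quantifies parasite growth; compound exposure lasted 72 h at 37 C on infected red cells at 2.5% hematocrit, 0.3% parasitemia (final). Artemisinin 0.29 uM and vehicle wells define normalization.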
# [6] = target: Ubiquitin carboxyl-terminal hydrolase 1 (Homo sapiens) (UniProt O94782); experiment: Inhibitors of USP1/UAF1: Pilot qHTS (AID 504865); also: nearly all actives have a fitted effect of over 35% in size; also: potency is read from the fitted curve at half-maximal effect;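 as to activity change, negative = inhibition: rhodamine fluorescence freed from ubiquitin-rhodamine substrate followed over time; top concentration of the series differs between compounds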
# Sequence of Ubiquitin carboxyl-terminal hydrolase 1 (Homo sapiens) (O94782 whole entry, looked up): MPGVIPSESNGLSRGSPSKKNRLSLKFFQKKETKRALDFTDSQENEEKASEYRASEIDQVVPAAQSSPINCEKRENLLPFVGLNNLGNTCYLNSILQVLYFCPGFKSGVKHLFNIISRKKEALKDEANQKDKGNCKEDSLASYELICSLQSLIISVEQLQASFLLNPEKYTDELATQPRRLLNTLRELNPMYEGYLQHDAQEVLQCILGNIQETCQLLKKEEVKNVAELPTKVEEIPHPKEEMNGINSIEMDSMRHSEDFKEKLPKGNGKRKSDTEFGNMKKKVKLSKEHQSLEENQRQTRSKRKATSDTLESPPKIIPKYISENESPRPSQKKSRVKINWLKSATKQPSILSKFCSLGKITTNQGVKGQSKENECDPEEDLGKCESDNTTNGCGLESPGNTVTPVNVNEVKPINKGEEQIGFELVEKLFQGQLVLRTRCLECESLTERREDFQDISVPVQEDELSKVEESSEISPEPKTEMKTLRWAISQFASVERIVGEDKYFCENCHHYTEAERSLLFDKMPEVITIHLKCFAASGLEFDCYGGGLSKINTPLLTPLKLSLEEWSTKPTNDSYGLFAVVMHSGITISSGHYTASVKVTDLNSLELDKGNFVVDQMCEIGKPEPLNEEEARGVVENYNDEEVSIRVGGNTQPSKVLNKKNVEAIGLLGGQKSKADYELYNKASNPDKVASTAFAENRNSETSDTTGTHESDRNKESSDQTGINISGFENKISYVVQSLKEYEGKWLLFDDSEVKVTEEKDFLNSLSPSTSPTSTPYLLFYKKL
# In short: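 Deubiquitinase activity followed as kinetic rhodamine fluorescence release from 150 nM Ub-Rho. 1 nM USP1/UAF1 with compound, after 15 min room-temperature preincubation, in HEPES pH 7.8 buffer containing TCEP, EDTA, BSA and Tween-20.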
# [7] = target: Luciferin 4-monooxygenase (Photinus pyralis) (UniProt P08659); experiment: Biochemical firefly luciferase enzyme assay for NPC (AID 624030);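 also: purified P. pyralis luciferase at 10 nM with luciferin and ATP substrate; nearly all actives have a fitted effect of over 70% in size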
# Sequence of Luciferin 4-monooxygenase (Photinus pyralis) (P08659 whole entry, looked up): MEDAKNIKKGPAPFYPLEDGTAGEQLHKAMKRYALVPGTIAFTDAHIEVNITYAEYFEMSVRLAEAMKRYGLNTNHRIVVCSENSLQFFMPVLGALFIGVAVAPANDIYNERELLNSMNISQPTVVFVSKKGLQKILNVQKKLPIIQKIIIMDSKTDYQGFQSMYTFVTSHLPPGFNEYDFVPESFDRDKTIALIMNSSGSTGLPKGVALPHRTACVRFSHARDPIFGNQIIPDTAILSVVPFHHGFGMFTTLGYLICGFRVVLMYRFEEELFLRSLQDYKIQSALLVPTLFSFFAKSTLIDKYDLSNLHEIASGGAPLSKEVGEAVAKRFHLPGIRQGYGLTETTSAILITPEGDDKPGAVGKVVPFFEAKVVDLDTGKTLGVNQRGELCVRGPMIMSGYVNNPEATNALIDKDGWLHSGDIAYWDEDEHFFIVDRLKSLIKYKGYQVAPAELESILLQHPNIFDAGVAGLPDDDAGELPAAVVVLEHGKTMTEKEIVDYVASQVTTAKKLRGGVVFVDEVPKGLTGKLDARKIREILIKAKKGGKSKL
# In short: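 Counter-screen for direct inhibition of the luciferase enzyme by approved-drug library compounds, run at 10 nM enzyme in 50 mM Tris acetate (final). Luminescence was read within 5 min of enzyme-buffer addition and normalized to PTC124 versus DMSO (0%).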
# [8] = qHTS profiling for inhibitors of Plasmodium falciparum proliferation (AID 504749); also: nearly all actives have a fitted effect of over 60% in size; conditions: P. falciparum in erythrocytes, SYBR Green DNA, 72 h, at 28.7 µM (top of the series)
# In short: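 Quantitative HTS: compounds pinned into medium, infected erythrocytes added (0.3% parasitemia, 2.5% hematocrit), 72 h culture at 37 C under 5% CO2. Saponin/Triton lysis with SYBR Green I, overnight RT, then fluorescence read.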
# [9] = Primary qHTS for inhibitors of SARS-S pseudo-typed particle cell entry (AID 1479145; calls by dose curve; also: nearly all actives have a fitted effect of over 45% in size; also: potency is read from the fitted curve at half-maximal effect); conditions: outcome: dose series up to 57.1 µM unless noted
# [10] = Primary qHTS for Huh7 cytotoxicity: counterscreen for inhibitors of MERS-S pseudotyped particle cell entry (AID 1479147; calls by dose curve); conditions: outcome: dose series up to 57.1 µM unless noted
# [11] = Primary qHTS for Vero E6 cytotoxicity: counterscreen for inhibitors of SARS-S pseudo-typed particle cell entry (AID 1479150; calls by dose curve); conditions: outcome: dose series up to 57.1 µM unless noted
# [12] = target: RecQ-like DNA helicase BLM (Homo sapiens) (UniProt P54132); experiment: qHTS Validation Assay for Inhibitors of Bloom's syndrome helicase (BLM) (AID 2364)
# Sequence of RecQ-like DNA helicase BLM (Homo sapiens) (P54132 whole entry, looked up): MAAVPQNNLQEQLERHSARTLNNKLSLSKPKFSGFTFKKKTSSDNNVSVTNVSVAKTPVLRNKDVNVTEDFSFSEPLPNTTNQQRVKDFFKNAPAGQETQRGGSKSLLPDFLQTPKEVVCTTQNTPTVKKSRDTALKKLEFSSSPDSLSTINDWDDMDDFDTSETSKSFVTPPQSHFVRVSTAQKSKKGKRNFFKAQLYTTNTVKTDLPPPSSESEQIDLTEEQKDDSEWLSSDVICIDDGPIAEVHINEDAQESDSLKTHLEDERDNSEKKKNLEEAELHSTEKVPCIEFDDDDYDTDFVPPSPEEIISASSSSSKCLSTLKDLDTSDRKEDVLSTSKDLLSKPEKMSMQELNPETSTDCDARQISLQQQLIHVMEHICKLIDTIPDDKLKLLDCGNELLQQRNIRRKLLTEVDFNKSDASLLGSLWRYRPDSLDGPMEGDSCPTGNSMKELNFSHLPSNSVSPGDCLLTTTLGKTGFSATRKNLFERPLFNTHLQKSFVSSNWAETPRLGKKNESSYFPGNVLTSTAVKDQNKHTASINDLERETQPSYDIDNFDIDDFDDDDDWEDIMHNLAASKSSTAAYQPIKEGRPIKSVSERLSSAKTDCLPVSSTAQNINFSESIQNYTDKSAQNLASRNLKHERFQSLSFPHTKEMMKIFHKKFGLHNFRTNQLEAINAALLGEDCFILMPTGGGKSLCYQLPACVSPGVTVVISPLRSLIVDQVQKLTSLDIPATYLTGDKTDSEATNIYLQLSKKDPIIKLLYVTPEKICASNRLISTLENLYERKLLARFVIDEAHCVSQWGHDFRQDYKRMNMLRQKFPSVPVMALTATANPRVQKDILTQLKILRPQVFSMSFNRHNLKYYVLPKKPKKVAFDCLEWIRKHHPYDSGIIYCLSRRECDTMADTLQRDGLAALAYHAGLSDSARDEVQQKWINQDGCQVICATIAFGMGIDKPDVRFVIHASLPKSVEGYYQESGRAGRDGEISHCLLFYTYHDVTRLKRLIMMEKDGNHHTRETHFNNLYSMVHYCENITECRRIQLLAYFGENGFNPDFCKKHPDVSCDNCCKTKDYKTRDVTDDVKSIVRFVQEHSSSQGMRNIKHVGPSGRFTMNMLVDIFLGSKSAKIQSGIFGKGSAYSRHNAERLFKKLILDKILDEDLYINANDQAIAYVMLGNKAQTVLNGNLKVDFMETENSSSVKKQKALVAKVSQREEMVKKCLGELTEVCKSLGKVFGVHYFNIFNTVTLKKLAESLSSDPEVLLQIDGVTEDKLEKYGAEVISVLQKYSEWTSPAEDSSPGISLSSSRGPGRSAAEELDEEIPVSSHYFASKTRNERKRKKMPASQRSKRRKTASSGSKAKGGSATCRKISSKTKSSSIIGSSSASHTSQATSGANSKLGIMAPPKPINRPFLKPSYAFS
# In short: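 BLM 50 nM in 25 mM Tris-HCl pH 8.0, 5 mM NaCl, 2 mM MgCl2, 1 mM DTT, 0.01% Tween-20, 2.5 ug/ml poly(dI-dC); 15 min cpd preinc, RT. Start: 200 nM forked DNA + 2 mM ATP (final). TAMRA read, 2 reads 2 h apart.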
# [13] = target: Glucocorticoid receptor (Homo sapiens) (UniProt P04150); experiment: GR-GFP Redistribution (AID 450;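 active = compounds whose dose series gives a full or clear partial fitted curve of increased nuclear translocation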; also: potency is read from the fitted curve at half-maximal effect); conditions: U2OS GR-GFP nuclear translocation, laser cytometry, 2 h
# Sequence of Glucocorticoid receptor (Homo sapiens) (P04150 whole entry, looked up, the tested form may be a part): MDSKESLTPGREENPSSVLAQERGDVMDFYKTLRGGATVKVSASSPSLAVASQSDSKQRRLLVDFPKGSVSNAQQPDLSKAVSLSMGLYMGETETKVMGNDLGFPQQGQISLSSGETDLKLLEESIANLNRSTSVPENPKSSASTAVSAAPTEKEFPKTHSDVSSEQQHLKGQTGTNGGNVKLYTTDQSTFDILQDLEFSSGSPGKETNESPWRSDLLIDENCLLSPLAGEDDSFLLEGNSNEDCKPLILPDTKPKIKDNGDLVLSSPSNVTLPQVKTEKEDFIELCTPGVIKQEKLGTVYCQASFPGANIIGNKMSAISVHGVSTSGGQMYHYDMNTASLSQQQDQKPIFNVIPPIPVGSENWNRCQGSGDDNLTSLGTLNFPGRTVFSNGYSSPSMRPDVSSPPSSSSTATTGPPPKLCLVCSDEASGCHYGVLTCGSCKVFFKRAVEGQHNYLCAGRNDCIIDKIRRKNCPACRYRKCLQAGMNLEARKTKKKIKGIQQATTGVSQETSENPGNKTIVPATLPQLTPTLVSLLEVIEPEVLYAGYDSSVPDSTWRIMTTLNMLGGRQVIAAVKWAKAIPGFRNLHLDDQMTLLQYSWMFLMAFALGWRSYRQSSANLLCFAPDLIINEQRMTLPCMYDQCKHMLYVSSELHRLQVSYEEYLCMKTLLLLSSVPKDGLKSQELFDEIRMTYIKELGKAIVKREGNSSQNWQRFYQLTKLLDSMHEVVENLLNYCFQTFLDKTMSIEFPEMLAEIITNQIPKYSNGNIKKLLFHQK
# [14] = target: Glucocorticoid receptor (Homo sapiens) (UniProt P04150); experiment: GR-EFC Redistribution (AID 451; calls by dose curve; also: potency is read from the fitted curve at half-maximal effect); conditions: CHO-K1 GR-EFC translocation, beta-gal luminescence, 2 h
# In short: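 CHO-K1 cells stably expressing nuclear-localized β-gal enzyme acceptor and GR fused C-terminally to the enzyme donor fragment; ligand-driven nuclear translocation restores β-gal by complementation. Compounds titrated up to 46 uM final, 2 h at 37 °C; luminescence read.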
# [15] = target: Mitogen-activated protein kinase 10 (Mus musculus) (UniProt Q61831); experiment: JNK3 AlphaScreen Assay (AID 530; active = well fitted curve in either direction with a large enough effect, not every such curve was filed as active;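 also: kinase came from lysate of stimulated human HepG2 cells; signal reports phosphorylation of biotinylated GST-cJun 1-79 at Ser73 with 10 µM ATP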)
# In short: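 Phosphorylation of biotinylated GST-cJun(1-79) at Ser73 is measured by AlphaScreen proximity luminescence. Enzyme is JNK3 in HepG2 lysates activated with interleukin-1beta and tumor necrosis factor alpha; ATP is 10 uM final.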
# [16] = target: 3',5'-cyclic-AMP phosphodiesterase 4B (Homo sapiens) (UniProt Q07343); experiment: qHTS Assay for Inhibitors of PDE-IV (AID 607; active = well fitted activation curve with a large enough effect in the main read-out, with a control signal flat, not every such curve was filed as active; also: potency is read from the fitted curve at half-maximal effect)
# Sequence of 3',5'-cyclic-AMP phosphodiesterase 4B (Homo sapiens) (Q07343 whole entry, looked up): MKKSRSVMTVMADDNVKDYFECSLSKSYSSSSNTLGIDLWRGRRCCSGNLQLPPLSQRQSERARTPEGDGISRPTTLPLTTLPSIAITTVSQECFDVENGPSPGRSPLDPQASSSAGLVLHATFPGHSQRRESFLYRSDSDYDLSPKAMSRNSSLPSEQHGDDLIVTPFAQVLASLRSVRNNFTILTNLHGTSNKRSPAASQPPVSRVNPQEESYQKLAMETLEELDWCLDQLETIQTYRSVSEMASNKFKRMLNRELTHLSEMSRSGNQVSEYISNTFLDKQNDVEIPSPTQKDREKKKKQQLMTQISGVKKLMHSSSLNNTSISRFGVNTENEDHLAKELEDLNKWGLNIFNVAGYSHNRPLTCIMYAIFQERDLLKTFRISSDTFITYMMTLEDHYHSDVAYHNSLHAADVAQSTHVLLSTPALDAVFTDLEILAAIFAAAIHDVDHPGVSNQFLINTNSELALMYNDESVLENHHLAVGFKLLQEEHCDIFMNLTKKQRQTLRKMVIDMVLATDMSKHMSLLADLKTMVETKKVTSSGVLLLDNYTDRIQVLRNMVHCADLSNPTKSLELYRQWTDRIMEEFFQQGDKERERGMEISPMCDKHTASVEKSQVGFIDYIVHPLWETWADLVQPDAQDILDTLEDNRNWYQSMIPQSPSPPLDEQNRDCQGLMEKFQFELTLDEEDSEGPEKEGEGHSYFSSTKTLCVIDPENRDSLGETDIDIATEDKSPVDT
# In short: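 Cell-based read-out of cAMP via a modified cyclic nucleotide-gated channel and membrane potential dye (535/590 nm) in HEK293 cells expressing PDE4 endogenously. Compounds tested up to 22.9 uM final; 100 uM RO 20-1724 reference.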
smiles,measurement,setting,value
CC(C)[C@]12O[C@H]1[C@@H]1O[C@@]13[C@@]1(C)CCC4=C(COC4=O)[C@@H]1C[C@@H]1O[C@@]13C2=O,"activity change, negative = inhibition",[1],-93.1%
same,Potency,[2]; HiBiT,0.0497 µM (active)
same,"activity change, negative = inhibition",[2]; Viability,4.52% (inactive)
CCCC[N+]1(C)C2CC(OC(=O)C(CO)c3ccccc3)CC1C1OC12 (configuration not stated),Potency,[3],inactive
same,Potency,[4],inactive
same,Potency,[5],inactive
same,Potency,[6],inactive
same,Potency,[7],inactive
same,"activity, negative = inhibition",[8]; parasite line A,-8.81% (inactive)
same,"activity, negative = inhibition",[8]; parasite line B,-5.62% (inactive)
Nc1ncnc2c1ncn2[C@@H]1O[C@H](COP(=O)(O)CP(=O)(O)OP(=O)(O)O)[C@H](O)[C@H]1O,Potency,[3],inactive
same,Potency,[4],inactive
same,Potency,[5],inactive
CO[C@H]1O[C@@H]2O[C@@]3(C)CC[C@H]4[C@H](C)CC[C@@H]([C@@H]1C)[C@@]24OO3,Potency,[9],inactive
same,Potency,[10],inactive
same,Potency,[11],inactive
CC(C)(O)C1C2OC(=O)C1[C@]1(O)C[C@H]3O[C@]34C(=O)O[C@H]2[C@]14C (some centres not stated) (tested in a mixture with another compound),Potency,[3],inactive
same,Potency,[4],inactive
same,Potency,[5],inactive
same,Potency,[6],inactive
same,Potency,[7],inactive
same,"activity, negative = inhibition",[8]; parasite line A,14% (inactive)
same,"activity, negative = inhibition",[8]; parasite line B,-0.69% (inactive)
CCCCN1C2CCC1CC(OC(c1ccc(F)cc1)c1ccc(F)cc1)C2 (configuration not stated),Potency,[3],2 µM (active)
same,Potency,[4],1.58 µM (active)
same,Potency,[5],3.98 µM (active)
C=CCN1CC[C@@]2(C)c3cc(O)ccc3CC1[C@@H]2C,Potency,[3],7.94 µM (active)
same,Potency,[4],12.6 µM (active)
same,outcome,[12],inactive
CCCN(CCC)[C@@H]1CCc2c(F)ccc(O)c2C1,Potency,[3],1.12 µM (active)
same,Potency,[4],0.355 µM (active)
same,Potency,[5],1.41 µM (active)
same,outcome,[12],inactive
CC1Cc2cc3c(cc2C(c2ccc(N)cc2)=NN1)OCO3 (configuration not stated),Potency,[3],12.6 µM (active)
NNCc1cccc(O)c1,Potency,[13],> 46 µM (inactive)
same,Potency,[14],> 46 µM (inactive)
same,outcome,[15],inactive
same,Potency,[3],12.6 µM (active)
NCC#Cc1ccccc1,Potency,[13],> 46 µM (inactive)
same,Potency,[14],> 46 µM (inactive)
same,outcome,[15],inactive
same,Potency,[16],inactive
same,Potency,[4],inactive
same,Potency,[5],inactive
CCCN1CCCC(c2cccc(O)c2)C1 (configuration not stated),Potency,[3],8.91 µM (active)
same,Potency,[4],12.6 µM (active)
same,outcome,[12],inactive
CCN(CC)C(=O)N[C@@H]1C[C@@H]2c3cccc4[nH]cc(c34)C[C@H]2N(C)C1,Potency,[3],5.62 µM (active)
same,Potency,[4],6.31 µM (active)
same,Potency,[6],inactive
same,Potency,[7],inactive
C[C@H]1C2Cc3ccc(O)cc3[C@]1(C)CCN2CC1CC1,Potency,[4],11.2 µM (active)
same,Potency,[5],7.94 µM (active)
same,outcome,[12],inactive
same,Potency,[6],inactive
same,Potency,[7],inactive
C/C1=C/C[C@@H](/C(C)=C/c2csc(C)n2)OC(=O)C[C@H](O)C(C)(C)C(=O)[C@H](C)[C@@H](O)[C@@H](C)CCC1,"activity change, negative = inhibition",[1],-64.3%
same,"activity change, negative = inhibition",[2]; Viability,-15.3% (inactive)
C[C@H]1OC[C@@H](C[N+](C)(C)C)O1,Potency,[13],> 46 µM (inactive) and > 20.6 µM (inactive)
same,Potency,[14],> 46 µM (inactive)
same,outcome,[15],inactive
same,Potency,[3],inactive
same,Potency,[4],inactive
same,Potency,[5],inactive
same,outcome,[12],inactive
CN1CCC23CCCC[C@H]2C1Cc1ccc(O)cc13 (some centres not stated),Potency,[3],6.31 µM (active)
same,Potency,[5],5.01 µM (active)
C[N+]1(C)C2CC(OC(=O)C(CO)c3ccccc3)CC1C1OC12 (configuration not stated),Potency,[3],inactive
same,Potency,[4],inactive
same,Potency,[5],inactive
same,outcome,[12],inactive
CCCN1CCC[C@@H]2Cc3n[nH]cc3C[C@H]21,Potency,[4],inactive
same,Potency,[5],inactive
COCC(=O)Nc1cc(Sc2ccccc2)ccc1N=C(NC(=O)OC)NC(=O)OC,Potency,[9],inactive
same,Potency,[10],inactive
same,Potency,[11],inactive
C=C1CC2C3CCC4=CC(=O)C=C[C@]4(C)[C@@]3(F)[C@@H](O)C[C@]2(C)[C@@]1(O)C(=O)COC(C)=O (some centres not stated),Potency,[9],inactive
same,Potency,[10],inactive
same,Potency,[11],inactive
Oc1ccc2c3c1O[C@H]1[C@@H](O)CC[C@@]4(O)C(C2)N(CC2CCC2)CCC314 (some centres not stated),Potency,[3],inactive
same,Potency,[5],inactive
same,outcome,[12],inactive
same,Potency,[7],inactive
same,"activity, negative = inhibition",[8]; parasite line A,12% (inactive)
same,"activity, negative = inhibition",[8]; parasite line B,0.575% (inactive)
CCN1C[C@]2(C)CC[C@H](O)[C@@]34[C@@H]5C[C@@H]6[C@@H](OC)C[C@@](O)(C5[C@H]6O)[C@@H](C[C@@H]23)[C@@H]14,Potency,[3],inactive
same,Potency,[5],inactive
CC[C@@H](CO)NC(=O)[C@H]1C=C2c3cccc4c3c(cn4C)C[C@H]2N(C)C1,Potency,[16],inactive
same,Potency,[6],35.5 µM (active)
CCC1/C=C/C=CCC(C)C(O)[C@@](C)(O)C(=O)C(C)C(O)C(C)C(=O)C(C)C(O)C(C)C=CC(=O)O[C@H]2C(C)C(CC1)O[C@]1(CCC(C)C(CC(C)O)O1)C2C (some centres not stated),"activity change, negative = inhibition",[2]; HiBiT,-31.9% (inactive)
same,"activity change, negative = inhibition",[2]; Viability,-23.7% (inactive)
N#CC(=Cc1ccc(O)c(O)c1)C(N)=S,Potency,[5],inactive
COc1cc(C[C@@H](C)N)c(OC)cc1I,Potency,[4],12.6 µM (active)
same,Potency,[5],7.08 µM (active)
same,outcome,[12],inactive
CCCN(CCC)C(=O)Cc1c(-c2ccc(Cl)cc2)nc2c(Cl)cc(Cl)cn12,Potency,[13],> 46 µM (inactive)
same,Potency,[14],> 46 µM (inactive)
same,Potency,[16],2.51 µM (active)
C#CCN(C)C(C)Cc1ccccc1 (configuration not stated),Potency,[13],> 20.6 µM (inactive)
same,Potency,[3],inactive
same,Potency,[4],inactive
same,Potency,[5],inactive
same,outcome,[12],inactive
COc1ccc2c(c1O)-c1cccc3c1C(C2)N(C)CC3 (configuration not stated),Potency,[3],8.91 µM (active)
same,Potency,[4],8.91 µM (active)
same,Potency,[5],11.2 µM (active)
same,outcome,[12],inactive
CC12CCC3C(CCC4=C(O)C(=O)CCC43C)C1CCC2=O (configuration not stated),Potency,[4],inactive
same,Potency,[5],inactive
same,outcome,[12],inactive
same,Potency,[6],inactive
same,Potency,[7],inactive
CCNC(=O)[C@H]1O[C@@H](n2cnc3c(N)ncnc32)[C@H](O)[C@H]1O,Potency,[3],inactive
same,Potency,[4],inactive
same,Potency,[5],inactive
CCC(CO)NC(=O)[C@@H]1C=C2c3cccc4[nH]cc(c34)C[C@H]2N(C)C1 (some centres not stated),Potency,[3],10 µM (active)
C[C@]12CC[C@H]3[C@@H](CCC4C[C@H](O)CC[C@@]43C)[C@@H]1CC[C@@H]2O (some centres not stated),Potency,[3],inactive
same,Potency,[4],inactive
same,Potency,[5],inactive
same,outcome,[12],inactive
COc1cc(C=C(C#N)C#N)cc(O)c1O,Potency,[13],> 46 µM (inactive)
same,Potency,[14],> 46 µM (inactive)
same,outcome,[15],inactive
same,Potency,[16],inactive
same,Potency,[4],12.6 µM (active)
NC(Cn1ccc(=O)[nH]c1=O)C(=O)O (configuration not stated),Potency,[3],inactive
same,Potency,[4],inactive
same,Potency,[5],inactive
Cc1cc(/C=C/C#N)cc(C)c1Nc1ccnc(Nc2ccc(C#N)cc2)n1,Potency,[9],22.4 µM (active)
CN1C[C@@H](CS(=O)(=O)N(C)C)C[C@@H]2c3cccc4c3c(cn4C)C[C@H]21,outcome,[12],inactive
CCCN1CCC[C@@H](c2cccc(C#N)c2)C1,Potency,[5],inactive
COC(=O)C(N)CCCN=C(N)N[N+](=O)[O-] (configuration not stated),Potency,[3],inactive
same,Potency,[4],inactive
same,Potency,[5],inactive
C[C@@H]1CCC[C@H](C)N1NC(=O)c1ccc(Cl)c(S(N)(=O)=O)c1,Potency,[9],inactive
same,Potency,[10],inactive
same,Potency,[11],inactive
